Screen size: about 420,000 compounds; about 64,000 (15%) were called active. Inconclusive results (about 27%) are left out. The call rests on the fitted dose curve; in most records, active means well fitted inhibition curve with a large enough effect; inconclusive means small, poorly fitted or top-dose-only effect; inactive means flat fitted curve, though single readings scatter. A selection follows. Entries that show only a call come without a potency.
Assay: qHTS for Inhibitors of human tyrosyl-DNA phosphodiesterase 1 (TDP1): qHTS in cells in absence of CPT; further: nearly all actives have a fitted effect of over 55% in size
Details: DT40 Tdp1-/- hTDP1 cells, no CPT, ATP luminescence, 48 h; activity change, negative = growth inhibition: at 46.2 µM (top of the series)
How it was run: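 Seeded 400 DT40-hTDP1 cells/well (vehicle DMSO, no 20 nM CPT); pinned compounds; ≥48 hr at 37 °C; CellTiter-Glo luminescence as viability measure.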
Potency means the concentration at half of the fitted maximal effect.

Compound | Potency
CCOC(=O)c1cccc(NC(=O)c2cc(CN3CCCC3)on2)c1 | inactive
CCCS(=O)(=O)NC(=O)C1(C)CCN(C(=O)c2sccc2C)C1 (centres undefined) | inactive
COc1ccc2[nH]c(C(=O)Nc3ccccc3Cl)cc2c1 | inactive
COc1ccc(C(C)NC(=O)C2CCCC2)cc1 (centres undefined) | inactive
CN1CCc2ccccc2C1Cc1ccccc1NC(=O)c1sc2ccccc2c1Cl (centres undefined) | 6.51 µM (active)
Cn1nccc1NS(=O)(=O)c1ccc(F)cc1 | inactive
O=C(NCCCN1CCCCCC1)c1ccc(N2CCCC2=O)cc1 | inactive
O=C(O)CCCCCCCCc1cn(CN2C(=O)c3ccccc3C2=O)nn1 | inactive
Cc1ccc2nc(N(CCN(C)C)C(=O)C3=COCCO3)sc2c1 | inactive
CC(C)(C)c1cc[n+](-c2[nH]c(=O)sc2/C=N/N=C(\[O-])c2ccccc2)cc1 | inactive
CCCCNC(=O)CSc1nccn1Cc1ccccc1 | inactive
COc1ccccc1N1CCN(C(=O)Cn2nnc(-c3cccs3)n2)CC1 | inactive
C=C1CCN([C@@H](Cc2ccccc2)C(=O)N2CCOCC2)S(=O)(=O)c2ccccc21 | inactive
COc1ccc(-c2cc(NC=O)c3ncc(-c4ccccc4)n3c2)cc1OC | 8.2 µM (active)
COC(=O)C[C@@H]1C=C[C@@H](NC(=O)c2cccnc2)[C@@H](CO)O1 | inactive
CCC/C(O)=C1\C(=O)CC(C)(C)CC1=Nc1ccccc1OC | 14.6 µM (active)
O=C(CSc1nnc(-c2ccc(NS(=O)(=O)c3ccccc3)cc2)o1)NCC1CCCO1 (centres undefined) | inactive
CCOc1ccc(S(=O)(=O)NCCC(=O)NCC2CCCO2)cc1 (centres undefined) | inactive
Cc1cc(C)cc(NC(=O)c2cccc(NC(=O)C3C4CC5OC(=O)C3C5C4)c2)c1 (centres undefined) | inactive
Cc1ccc(S(=O)(=O)Nc2nc(C)cc(-n3nc(C)cc3C)n2)cc1 | inactive
O=C(Oc1cccc(C(=S)N2CCOCC2)c1)c1cccc(Cl)c1 | inactive
Cc1cc(=O)oc2c(C(=O)c3ccccc3)c(OCC(N)=O)ccc12 | inactive

Compound | Potency
NNC(=O)c1ccc(COCC(F)(F)C(F)F)cc1 | inactive
Cc1ccc(CCNC(=O)c2ccc3c(c2)N(Cc2cc(C)ccc2C)C(=O)c2ccccc2S3=O)cc1 (centres undefined) | 11.6 µM (active)
Cc1ncc2c(c1CNS(=O)(=O)N(C)C)CCN(C(=O)c1ccccc1F)C2 | inactive
COc1cc(OC)cc(/C(N)=N/O)c1 | inactive
CCC1(C2CCN(Cc3cccnc3)CC2)NC(=O)N(CC2COc3ccccc3O2)C1=O (centres undefined) | inactive
CCN(CC)C(CNC(=O)CSc1nnnn1-c1cccc(F)c1)c1ccco1 (centres undefined) | inactive
CC(C)(C)c1csc(NC2=NS(=O)(=O)c3ccccc32)n1 | inactive
COc1ccc(C(=O)C2CCCN(S(=O)(=O)c3cccc(C)c3)C2)c(C)c1 (centres undefined) | 18.4 µM (active)
Cc1ccc(S(=O)(=O)N/N=C(\c2ccccc2)C2CC2)cc1 | inactive
COC(=O)C(C(=O)Nc1cccc(Cl)c1C)C1CCCC1 (centres undefined) | inactive
O=C(CN1CCSCC1)N/N=C/c1ccc(F)cc1 | inactive
O=C(NCCCn1ccnc1)c1cc(Br)c(Br)s1 | inactive
O=S(=O)(N/N=C\c1cccn1-c1ccccc1)c1ccc2ccccc2c1 | inactive
CCOC(=O)N1CCN(C(=O)C2CCN(S(=O)(=O)c3cc(Cl)ccc3OCC)CC2)CC1 | inactive
Cn1c(=O)c2c(nc(SCC(=O)Nc3ccc(F)cc3)n2Cc2ccccc2)n(C)c1=O | 4.61 µM (active)
Cc1ccc(NC(=O)CN2CCC(C(N)=O)CC2)cc1[N+](=O)[O-] | inactive
O=C(c1ccco1)N1CCC2(CC1)CN(c1ncccn1)C2 | inactive
COc1ccccc1Nc1ncnc2c1oc1ccccc12 | 11.6 µM (active)
CCCc1ccc(OCC(=O)NNC(=S)NC(=O)c2ccco2)cc1 | 20.6 µM (active)
COc1cccc(/C=N\NC(=O)C2=NNC(=O)C2C)c1O (centres undefined) | 23.1 µM (active)
COc1ccc(NC(=O)c2cc3cc(C)ccc3n2C)cc1 | inactive
O=C(CCCCn1c(=O)[nH]c2ccccc2c1=O)NCc1ccc2c(c1)OCO2 | inactive

Compound | Potency
CCCN=C1N(C)C[C@@H]2[C@@H]3C(=O)N(Cc4ccccc4)C(=O)[C@@H]3[C@](C)(C(=O)OC)N12 | inactive
CCOc1ccc(CCNC(=O)c2c(C)oc3ncn(C)c(=O)c23)cc1 | inactive
CN1CCN(S(=O)(=O)c2ccc(NC(=O)c3ccco3)cc2)CC1 | inactive
Cc1cccc(C)c1NC(=O)CNC(=O)Cc1ccc(Br)cc1 | inactive
COc1ccc(C(=O)N(Cc2ccccc2)c2ccc(C)cc2)cc1S(=O)(=O)N1CCOCC1 | 14.6 µM (active)
CC(=O)c1ccccc1NC(=O)CC1(CC(=O)O)CCCCC1 | inactive
CC(NC(=O)COC(=O)CCC(=O)c1ccc(Cl)cc1)c1ccccc1 (centres undefined) | inactive
O=S(=O)(c1cccc(C(F)(F)F)c1)N1c2ccccc2-n2cccc2C1c1cccnc1 (centres undefined) | 18.4 µM (active)
CC(C)C(=O)N1CCN(CCN=CC2=C(O)CC(c3ccco3)CC2=O)CC1 (centres undefined) | inactive
O=C(O)/C=C/c1ccc(OCCCF)cc1 | inactive
O=C(NCc1cccnc1)c1cc(C2CCCN(C(=O)C3CCCCC3)C2)on1 (centres undefined) | inactive
CC(=O)c1sc(NC(=O)c2ccc(C)cc2)nc1C | inactive
COc1ccc(C(=O)Nc2cccnc2)cc1C(=O)Nc1cccnc1 | inactive
COc1cc(CC(=O)N2CCC(n3nccc3NC(=O)C3CC3)CC2)cc(OC)c1OC | inactive
COc1ccc([C@H]2N[C@]3(CCCN(Cc4ccco4)C3=O)[C@H]3C(=O)N(C)C(=O)[C@@H]23)cc1 | inactive
CCSc1ncc(Cl)c(C(=O)Nc2cc(C)ccc2C)n1 | inactive
O=C(CN1CCOCC1)Nc1cccc([N+](=O)[O-])c1 | inactive
COc1ccc(CNc2nc(-c3ccccc3)nn2C(=O)c2ccccc2OC)cc1 | 18.4 µM (active)
C=CCn1c(SCC(=O)Nc2nc3ccccc3s2)nnc1-c1ccccc1O | inactive
COc1ccccc1NC(=O)c1oc2ccccc2c1NC(=O)C(C)C | 16.4 µM (active)

— PubChem BioAssay AID686978 (National Center for Advancing Translational Sciences (NCATS), 2013)
